HT1080-NT tox – kills 2HG-producing HT-1080-NT fibrosarcoma cells; HT-1080-NT fibrosarcoma viability, CellTiter-Glo ATP luminescence, 48 h; Potency, µM (highest dose often 46.1 µM), without a hit: at the highest dose activity, negative = less viability, hits mostly cytotoxic; actives 1.6% (n = 360,000); AID 686970;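 note: NT is the 2HG producing partner of a matched IDH1 knockdown line; potency is the fitted concentration of half-maximal effect; 0% = DMSO-treated cells and -100% = media-only wells without cells; nearly all actives have a fitted effect of over 55% in size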
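A 48-hour cytotoxicity screen used HT-1080-NT cells plated 2 hours before compound delivery. ATP-based CellTiter-Glo luminescence measured viability, normalized to DMSO and no-cell controls.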
DT40 TDP1 no CPT – qHTS for Inhibitors of human tyrosyl-DNA phosphodiesterase 1 (TDP1): qHTS in cells in absence of CPT; DT40 Tdp1-/- hTDP1 cells, no CPT, ATP luminescence, 48 h; Potency, µM (highest dose often 46.2 µM), without a hit: at the highest dose activity change, negative = growth inhibition, most hits filed as inhibitors; actives 15% (n = 420,000); note: potency is the fitted concentration of half-maximal effect; nearly all actives have a fitted effect of over 55% in size
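A cellular qHTS used chicken DT40 cells lacking endogenous Tdp1 but carrying stably transfected human TDP1. Compounds were applied without camptothecin, and cell growth kinetics were judged by ATP-dependent luminescence after ≥48 hr.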
HT1080 IDH1KD tx – toxicity to HT-1080 IDH1 knockdown cells (counter line). AID 686971. actives 2% (n = 360,000). HT-1080 IDH1 knockdown viability, ATP luminescence, 48 h. Potency, µM (highest dose often 46.1 µM), without a hit: top-dose activity, negative = toxicity, hits mostly cytotoxic;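 note: potency is the fitted concentration of half-maximal effect; 0% = DMSO wells and -100% = cell-free medium wells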
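Cytotoxicity counter-line: IDH1KD HT-1080, 48 h, CellTiter-Glo. Curves classed by r2, magnitude and activity.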
TDP1 cell CPT – growth inhibition of DT40 Tdp1-/-;hTDP1 cells with camptothecin (screen for TDP1 inhibitors). Potency, µM (titrated, usually from 46.2 µM), for the others: at the highest dose activity change, negative = growth inhibition, actives largely listed as inhibitors. chicken DT40 Tdp1-/-;hTDP1 cells + 20 nM CPT, ATP luminescence, 48 h. actives 12% (n = 420,000). AID 686979; note: potency is the fitted concentration of half-maximal effect; nearly all actives have a fitted effect of over 55% in size
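Chicken DT40 Tdp1-/- cells stably complemented with human TDP1 were seeded at 400 cells/well in medium containing 20 nM camptothecin, exposed to pin-transferred compounds, and grown at 37 °C for at least 48 hr. Viability was read as ATP luminescence.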
IL1B secr inh – inflammasome signaling inhibition, IL-1 beta readout; THP-1 LPS/ATP IL-1B secretion, AlphaLISA, 16 h; active compounds read low; activity change, % at 57.5 µM; actives 4.7% (n = 360,000); in the data active = activity change below about -50%; inconclusive = mostly about -30% to -49%
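THP-1 cells pretreated 1 hr with compounds (up to 57.5 uM final), then stimulated with LPS (250 ng/mL final) plus ATP (1.25 mM final); secreted IL-1B measured by AlphaLISA after 16 hr, decreased signal indicating inhibition.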
The depositor's hits bear a star; ? = inconclusive; . = not tested or not shown; [ ] = remark or other dose. Only some compounds are listed: those with a hit (about 19% of all), similar ones and a draw of the others. Unless noted, calls come from the whole dose curve; as a rule, active = well fitted curve in the direction sought with a large enough effect; inconclusive = small, poorly fitted or top-dose-only effect, or another doubt; inactive = no such curve, though single readings can be large; an effect the other way counts as inactive or inconclusive. Unless noted, % is set by controls: 0 for no effect and ±100 for the full control effect.

SMILES	HT1080-NT tox	DT40 TDP1 no CPT	HT1080 IDH1KD tx	TDP1 cell CPT	IL1B secr inh
COc1ccccc1-n1cnc2cc(NCc3cccs3)ccc21	3.66µM*	0.92µM*	2.06µM*	0.731µM*	-7.8
Cc1cccc2c1N(Cc1ccccc1OCCC(C)C)C(=O)C2=O	.	11.6µM*	.	14.6µM*	.
CC(=O)c1ccc(N2CCN(C(=O)c3ccc(Cn4c(=S)[nH]c5ccc(N6CCOCC6)cc5c4=O)cc3)CC2)cc1	-20.2%	2.59µM*	-17.5%	3.26µM*	28.8
O=C(Nc1ccccc1)Nc1ccc(Br)c(Cl)c1	-10.8%	16.4µM*	-18.2%	?	?
O=C(NN1CC(C(=O)OCc2ccccc2F)CC1=O)c1ccccc1 (configuration not stated)	-3.9%	22.8%	1.8%	-7.9%	-10.1
c1nc(NCCN2CCOCC2)c2c3c(sc2n1)CCCCC3	0.6%	-15.9%	5.8%	-8.4%	-2.8
COc1cc(/C=N/O)ccc1Oc1ccc([N+](=O)[O-])cc1[N+](=O)[O-]	-22.7%	18.4µM*	-25.8%	?	0.0
CC(=O)OCc1c(-c2ccccc2)c2cc([N+](=O)[O-])ccc2n1C	-19.4%	1.84µM*	-27.8%	3.66µM*	25.5
CC(C)=CC(=O)OCc1cc([N+](=O)[O-])cc2c1OCOC2	-15.1%	-11.7%	-6.5%	-0.7%	-52.9*
Cc1nn(C)c(Oc2ccc(Cl)cc2)c1C(=O)Nc1ccc(F)cc1F	8.7%	7.31µM*	4.8%	?	-9.7
CN(Cc1ccccc1)Cc1nc2c(c(=O)n(C)c(=O)n2C)n1Cc1ccccc1Cl	-25.4%	11.6µM*	-1.2%	25.9µM*	-6.7
CCCc1[nH]n(-c2ccc(F)cc2)c(=O)c1C=NCC1CCCO1 (configuration not stated)	8.3%	-0.3%	9.9%	10.3%	23.1
COc1ccc2c(c1)-c1c(ssc1=S)C(C)(C)N2S(=O)(=O)c1ccc(C)cc1	?	5.17µM*	6.51µM*	14.6µM*	9.6
O=C(C1CCCN(S(=O)(=O)c2ccccc2)C1)N1CCCc2ccccc21 (configuration not stated)	1.6%	18.4µM*	-17.8%	?	22.7
COCCCN(Cc1ccco1)C(=O)CSc1nc2ncccc2[nH]1	4.2%	0.0%	4.9%	2.9%	-9.1
CC1=CC(c2ccc(Cl)cc2)n2nc(NC(=O)CCCC(=O)O)nc2N1 (configuration not stated)	13.6%	4.6%	6.2%	9.0%	-3.0
O=C(CCN1CCCCCC1)Nc1ccc2c(c1)OCCO2	16.0%	-8.5%	19.8%	5.3%	-26.9
CN1C(N)=NC(=O)/C1=C\c1ccc(Br)cc1	-8.2%	-21.2%	3.6%	-1.5%	?
C#C[C@]1(O)CCC2C3CCC4=CC(=O)CC[C@@H]4C3CC[C@@]21C (some centres not stated)	11.8%	-26.5%	-0.5%	?	8.1
COc1ccccc1CNC(=O)CCc1c(C)c2ccc(OC)c(C)c2oc1=O	.	-22.7%	.	?	.
Cc1cccc(C(=O)Oc2ccccc2/C=N/Nc2ccc([N+](=O)[O-])cc2)c1	-14.5%	16.4µM*	-10.0%	29.1µM*	-6.2
O=C(Nc1ccccc1)c1ccccc1NS(=O)(=O)c1ccc(Cl)s1	?	?	?	?	-0.3
COc1ccc(NC(=O)c2ccco2)cc1NC(=O)COc1ccc(Cl)cc1C	.	9.2µM*	.	10.3µM*	.
Cn1c2c(c(=O)n1-c1ccccc1)CSCC2	-5.6%	-4.8%	1.9%	3.8%	-0.3
CCOc1ccccc1NC(=O)CSc1nc2ccccc2c(=O)n1CC1CCCO1 (configuration not stated)	5.3%	?	5.3%	?	7.4
SMILES	HT1080-NT tox	DT40 TDP1 no CPT	HT1080 IDH1KD tx	TDP1 cell CPT	IL1B secr inh
CCN(CC)CCN(C(=O)c1cc2ccccc2cc1OC)c1nc2ccc(OC)cc2s1	?	18.4µM*	?	?	?
COc1ccc(CN2CCCC(n3cc(C(=O)N4CCCCC4)nn3)C2)cc1OC (configuration not stated)	.	-5.3%	.	1.0%[9.04 µM]	.
COc1cccc(OCC(=O)N2CCC3(CC2)CC(=O)c2ccccc2O3)c1	-2.5%	?	2.1%	?	-11.5
COc1ccc(CCC(=O)Nc2ccc(S(=O)(=O)N3CCOCC3)cc2)cc1OC	1.1%	?	-13.5%	-14.8%	-7.7
Cc1ccc(CSCC(=O)N2CCN(c3ccc(F)cc3)CC2)cc1	1.7%	23.1µM*	?	25.9µM*	-17.2
COc1cccc(Nc2ncccc2C(=O)Nc2ccccc2)c1	16.6%	2.6%	13.7%	-27.2%	?
Cc1cc(C(=O)NCC(=O)OCC(=O)Nc2ccc(OC(F)F)cc2)ccc1[N+](=O)[O-]	11.1%	2.8%	17.2%	2.5%	0.0
Cc1cc(C)c(OCC(=O)OCC(=O)N2c3ccccc3CC2C)c(C)c1 (configuration not stated)	-2.5%	-5.6%	0.5%	-11.0%	22.8
Cc1c(S(=O)(=O)N(C)C2CCCCC2)c(=O)n(C)c(=O)n1C	3.5%	-5.4%	2.3%	4.2%	11.0
CCCn1c(N)c(C(=O)COc2ccc(Br)cc2F)c(=O)n(C)c1=O	-10.5%	?	-7.5%	14.6µM*	10.4
O=C(Cn1[nH]c(=O)c2ccccc2c1=O)N1CC=C(c2ccccc2)CC1	-20.4%	15.8µM*	-17.9%	11.2µM*	-12.2
CCn1cc(C(=O)NCc2ccc3c(c2)OCO3)c(=O)c2cc(F)c(N3CCN(C(=O)c4ccco4)CC3)cc21	18.4µM*	10.3µM*	18.4µM*	11.6µM*	-59.3*
OC(c1ccccc1)c1nc(-c2cccs2)cs1 (configuration not stated)	-8.8%	-26.1%	18.4%	?	-2.9
Cc1cccc(CN2CCN(C3CN(Cc4cn(Cc5ccc(Cl)cc5)nn4)S(=O)(=O)C3)CC2)c1 (configuration not stated)	1.0%	20.6µM*	1.7%	18.4µM*	-18.2
CC(C)c1cc(Cn2c3ccccc3c(=O)n2C(C)Cn2cc(C3=CCCCC3)nn2)on1 (configuration not stated)	-5.7%	?	1.0%	?	-28.3
CCCCN(CC)CCCNC(=O)Nc1sc2nc3n(c(=O)c2c1C)CCC(C)CC3 (configuration not stated)	.	20.6µM*	.	?	.
Cc1cccc(NC(=O)CSc2nc(NS(=O)(=O)c3ccccc3)cc(=O)[nH]2)c1	-1.3%	-7.4%	0.8%	2.3%	5.1
Cc1cccn2c(=O)c(/C=C(\C#N)c3nc4ccccc4n3C)c(Oc3ccc(Br)cc3)nc12	.	6.51µM*	.	10.3µM*	.

Screening data deposited in PubChem by National Center for Advancing Translational Sciences (NCATS).
